# Bioassay records (PubChem BioAssay)
# Hits are enriched below; roughly 8.1% of the tested compounds scored in any of these assays.
# Sfp inh = blocks B. subtilis Sfp PPTase activity; 3.5% of 310,000 active; Potency, µM, without a hit: largest response in the series, negative = inhibition, hits mostly inhibitors; Biochemical Sfp PPTase activity, qHTS;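 further: the enzyme is Sfp with the accession as filed and its product quenches rhodamine fluorescence; 0% = enzyme reaction without inhibitor and -100% = no enzyme wells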
#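 Compounds were incubated with enzyme (final 15 nM) for 15 min at room temperature before substrate addition started the reaction. Fluorescence at 525 nm excitation, 598 nm emission was recorded immediately and after 30 minutes.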
# RORgamma inh = blocks mouse ROR gamma transcriptional activity; Drosophila S2 Gal4-RORgamma UAS-luciferase reporter, 20 h; Potency, µM (highest dose often 53.6 µM), inactives show at the top dose activity change, negative = inhibition, usual class: inhibitors; 5.4% of 310,000 active; AID 2551; further: on the % scale 0 is the no-effect control and ±100 the full control effect; nearly all actives have a fitted effect of over 60% in size
# Target sequence (P51450 whole entry, looked up, the tested form may be a part): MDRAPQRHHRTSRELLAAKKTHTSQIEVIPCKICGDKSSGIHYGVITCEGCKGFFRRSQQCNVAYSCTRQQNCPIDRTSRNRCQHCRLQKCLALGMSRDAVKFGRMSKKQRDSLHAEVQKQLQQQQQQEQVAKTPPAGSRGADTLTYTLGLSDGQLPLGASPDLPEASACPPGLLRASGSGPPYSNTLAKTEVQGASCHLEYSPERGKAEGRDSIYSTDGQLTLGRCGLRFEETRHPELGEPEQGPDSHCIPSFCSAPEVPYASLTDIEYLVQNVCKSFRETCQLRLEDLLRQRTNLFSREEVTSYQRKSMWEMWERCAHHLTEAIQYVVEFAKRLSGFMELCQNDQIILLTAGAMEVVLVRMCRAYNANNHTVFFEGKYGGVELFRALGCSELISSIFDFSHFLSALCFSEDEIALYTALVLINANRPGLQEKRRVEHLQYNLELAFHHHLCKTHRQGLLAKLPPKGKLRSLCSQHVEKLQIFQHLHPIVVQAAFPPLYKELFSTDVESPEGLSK
#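 Drosophila S2 cells stably expressing Gal4-DBD/mouse RORγ fusion under metallothionein promoter plus UAS-luciferase; compound 1 h, then 700 uM CuSO4 induction for 20 h at ambient temperature; inhibition read as reduced luminescence.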
# ClpP mod = qHTS Assay for Activators of ClpP. AID 651965, 2013. ATP-dependent Clp protease proteolytic subunit (Bacillus subtilis (strain 168)), P80244. Potency, µM (series often up to 57.5 µM), for the others: at the top dose activity change, negative = active. purified B. subtilis ClpP, FRET peptide cleavage, 20 min. 1.9% of 340,000 active; active means well fitted falling curve with a large enough effect; inconclusive means small, poorly fitted or top-dose-only effect; inactive means no such curve, though single readings can be large or run the other way; further: the source files actives as falling curves though it sought activators and does not explain the sign; nearly all actives have a fitted effect of over 65% in size
# Target sequence (P80244 whole entry, looked up): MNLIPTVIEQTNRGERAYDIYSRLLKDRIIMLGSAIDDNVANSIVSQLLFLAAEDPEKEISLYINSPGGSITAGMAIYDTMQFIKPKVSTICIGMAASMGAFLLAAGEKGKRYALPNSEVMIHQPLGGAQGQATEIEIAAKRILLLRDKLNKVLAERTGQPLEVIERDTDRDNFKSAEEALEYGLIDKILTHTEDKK
#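 Purified B. subtilis ClpP, 10 microg/mL final in Tris/HCl pH8 with KCl, BSA, glycerol and Tween-20, cleaved an Abz/nitrotyrosine-quenched decapeptide. Fluorescence (ex 320, em 430) was read at 0 and 20 min at room temperature. Delta was normalized to 5.8 microM ADEP and DMSO/no-enzyme controls.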
# PINK1 expr mod = changes PINK1 expression | PINK1 immunofluorescence, high-content cytometry, 24 h | Potency, µM (doses to about 76.6 µM), for the others: at the highest dose activation (PINK1 increase), hits mostly activators | 0.2% of 410,000 active | AID 624263; active means well fitted activation curve with a large enough effect; inconclusive means small, poorly fitted or top-dose-only effect; cell line not stated here; further: % of control where 0% means no effect; nearly all actives have a fitted effect of over 65% in size
#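 Decision-based qHTS: stable cells, 24 h exposure to five compound concentrations, CCCP as control. Fixed cells stained for PINK1 plus nuclear, mitochondrial and cell markers, cytometer read.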
# VP16 counter = Gal4-VP16 reporter inhibition counter-screen | 3.5% of 310,000 active | Drosophila S2 Gal4-VP16 UAS-luciferase, luminescence, 20 h | Potency, µM (top dose mostly 53.6 µM), inactives show at the highest dose activity, negative = inhibition, usual class: inhibitors;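 further: Gal4-VP16 expression switched on by copper sulfate through the metallothionein promoter; on the % scale 0 is the no-effect control and ±100 the full control effect; nearly all actives have a fitted effect of over 50% in size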
# Epigenetic derep = epigenetic control regulation, reporter derepression | murine LDR cells, GFP reporter derepression, 30 h | Potency, µM (series often up to 53.9 µM), without a hit: at the top dose GFP activation, actives largely listed as activators | 0.2% of 280,000 active | AID 1865; further: % of control where 0% means no effect; nearly all actives have a fitted effect of over 60% in size
#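 Murine LDR cells carrying a silenced, genomically integrated CMV-driven GFP reporter were exposed to compound for 30 hours at 37 C. After PBS washes, GFP-positive cells (20–120 um objects) were counted by laser-scanning microplate cytometry.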
# Starred values were filed as active, the others as inactive; ? = inconclusive; nt = no result shown; ! = repeats disagree; [ ] = dose if it differs, or a comment. Unless noted, the call rests on the fitted dose curve; in most records, active means well fitted curve in the direction sought with a large enough effect; inconclusive means small, poorly fitted or top-dose-only effect, or another doubt; inactive means no such curve, though single readings can be large; an effect the other way counts as inactive or inconclusive. Potency means the concentration at half of the fitted maximal effect.
SMILES,Sfp inh,RORgamma inh,ClpP mod,PINK1 expr mod,VP16 counter,Epigenetic derep
Cc1cc(NCCC(C)C)n2nc(C)c(-c3ccccc3)c2n1,56.2µM*,-80.7%,28.2µM*,21.3%[38.3 µM],-11.9%,8.6%
Cc1ccc(C=C2C(=O)c3ccccc3C2=O)o1,-10.3%,8.5%,1.3%,6.8%,19.9%,0.0%
Cc1ncc2c(c1CNC(=O)/C=C/c1cccs1)CCN(C(=O)c1c(C)noc1C)C2,nt,nt,nt,0.2%,nt,nt
COc1cnc(-c2ccccn2)nc1Sc1ccccc1,?,2.51µM*,nt,-0.7%,11.2µM*,-2.7%
COC(=O)c1ccc(NC(=O)c2ccc3c(c2)C(=O)N(C)C3=O)cc1,20.7%,-1.5%[1.91 µM],11.2µM*,1.0%,2.8%,nt
CCCCCCCCC(=O)N/N=C(\C)c1ccc(O)cc1O,-1.7%,3.55µM*,31.6µM*,6.4%,?,2.2%
CCOc1ccc2oc(C(=O)OCC(=O)N3CC(C)OC(C)C3)c(C)c2c1 (stereo unspecified),nt,nt,4.4%,1.9%,nt,nt
Cc1ccc(N2C(=O)N(CC(=O)Nc3cccc(Cl)c3)C(=O)C2C)cc1 (stereo unspecified),nt,nt,1.0%,0.5%,nt,nt
N=c1c(C(=O)NCc2ccco2)cc2c(=O)n3ccccc3nc2n1Cc1ccccc1,2.5%,14.9%,17.8µM*,1.5%,-2.3%,0.0%
O=C(Nc1ncccn1)c1cc(-c2cccc(Br)c2)nc2ccccc12,-9.4%,13.5%,-6.5%,1.5%,-4.6%,-0.9%
CCOC(=O)c1ccc(N2C(=O)c3n[nH]c(-c4ccco4)c3C2c2ccccc2OC)cc1 (stereo unspecified),nt,nt,-15.1%,1.4%,nt,3.9%
Cc1cccc(Oc2nc(-c3ccccn3)nc3ccccc23)c1,70.8µM*,0.562µM*,nt,11.7%,2.24µM*,2.1%
Cc1csc2c(=O)sc(NC(=O)c3ccco3)nc12,56.2µM*,3.6%,1.6%,0.9%,5.6%,0.1%
Nc1nc(SCC(=O)N2N=C3/C(=C/c4ccco4)CCCC3C2c2ccco2)n[nH]1 (stereo unspecified),-12.4%,15.9%,-3.7%,4.4%,8.1%,-1.0%
N/C(Cc1ccc([N+](=O)[O-])cc1)=N\OC(=O)c1ccccc1Br,0.3%,?,1.3%,-3.2%,11.2µM*,0.0%
CCN(CC)CCn1c2ccccc2c2n[nH]c(=S)nc21,28.2µM*,nt,nt,1.2%,nt,nt
CC(=O)[C@@H]1[C@@H](C(=O)c2ccc(F)cc2)[C@]2(C(=O)Nc3ccccc32)[C@H]2C=Cc3cc(F)ccc3N12,20µM*,18.6%,nt,1.5%,-7.8%,0.0%
COc1cc(NC(=O)c2ccc(NC(=O)N3CCSc4ncccc43)cc2)cc(OC)c1,nt,nt,31.6µM*,-0.1%,nt,0.8%
COc1ccc(CCNCc2csc3nc4ccccc4n23)cc1OC,5.1%,-33.8%,-1.4%,6.3%,6.31µM*,2.0%
CC(C(=O)Nc1ccc(OC(F)(F)F)cc1)N1Cc2ccccc2C1=O (stereo unspecified),nt,nt,-2.5%,0.1%,nt,-0.4%
O=C(NN=C1CCCCCC1)c1ccncc1,3.7%,-17.5%,-1.6%,-0.9%,4.0%,nt
COc1ccccc1Cn1[nH]nnc1=S,39.8µM*,?,nt,0.5%,-12.8%,1.6%
Cc1ccccc1-c1noc(-c2ccccc2OCC(=O)Nc2ccccc2[N+](=O)[O-])n1,nt,nt,-0.3%,-0.7%,nt,-3.7%
COc1ccc(CCNC(=O)c2ccc(-n3c(C)cc4c3CCC(C)C4)cc2)cc1OC (stereo unspecified),nt,nt,-4.7%,3.8%,nt,?
CC(C)CC[n+]1ccn(-c2nc3ccccc3nc2[N-]S(=O)(=O)c2ccccc2)c1,79.4µM*,-2.8%,?,-3.8%[38.3 µM],-11.5%,0.4%
SMILES,Sfp inh,RORgamma inh,ClpP mod,PINK1 expr mod,VP16 counter,Epigenetic derep
CCC1=NN(C(=O)c2ccc(C)cc2)C(O)(c2ccc(Br)cc2)C1 (stereo unspecified),12.8%,?,0.9%,-0.2%,12.6µM*,1.0%
COc1cc(/C=C/c2ccc3cccc(O)c3n2)cc(OC)c1OC,7.9%,?,nt,6.6%,?,nt
Cc1cc(/C=N/NC(=O)c2ccncc2)c(C)n1-c1cccc(C(F)(F)F)c1,-0.6%,?,-5.4%,2.3%,?,-2.4%
O=C(NCc1ccccc1Br)c1cnc2sc(N3CCCCCC3)nn2c1=O,nt,nt,?,-0.5%,nt,3.8%
Cc1cc2c(c(-c3ccc(Cl)cc3)c1)OC(CNC(=O)Cc1c(C)noc1C)C2 (stereo unspecified),nt,nt,nt,3.9%,nt,nt
COc1cc(C(c2nnnn2C2CCCC2)N2CCc3ccccc3C2)ccc1O (stereo unspecified),17.8µM*,-25.4%,-4.9%,-0.4%,4.8%,3.7%
O=C(/C=C/c1ccc[nH]1)c1ccc(F)cc1,-14.0%,35.9%,-1.8%,0.8%,-17.8%,-3.5%
CCCOc1ccc(-c2nc(OCC)c3ccccc3n2)cc1,?,?,31.6µM*,12.5%[38.3 µM],?,0.0%
CCCC(=O)NC(=S)N1CCN(c2ccc([N+](=O)[O-])cc2)CC1,4.0%,3.16µM*,-2.3%,?,?,0.0%
COc1ccc(Cl)cc1-c1ccc(C(=O)O)o1,112µM*,26.4%[96.6 µM],nt,nt,-3.3%[96.6 µM],-5.2%[96.6 µM]
Cc1ccc(CN(C(=O)COc2cc(C)c(Cl)c(C)c2)c2ccccn2)o1,nt,nt,2.0%,0.2%,nt,-3.2%
CCOC(=O)C1=C(c2ccccc2)O/C(=C(/C#N)C(F)(F)F)S1,-1.3%,14.1µM*,nt,nt,15.8µM*,?
Cc1cc2cc3c(cc2nc1SCC(=O)Nc1nc(C)c(C)s1)OCO3,25.1µM*,?,-12.2%,?,?,0.4%
CCN(CC)CCNC(=O)c1c(C)[nH]c(/C=C2\C(=O)Nc3ccc(F)cc32)c1C,1.5%,-9.1%[10 µM],nt,nt,-10.9%,nt
COc1ccc(NC(=O)Cn2c(=O)n(-c3cc(C)cc(C)c3)c(=O)c3oc4ccccc4c32)cc1OC,nt,nt,21.0%,0.2%,nt,-4.0%
O=S(=O)(NCc1ccc2c(c1)OCO2)c1cccc(F)c1,3.8%,-17.6%,28.2µM*,0.5%,1.1%,nt
CCSC1=N/C(=C\C=C2/Oc3ccccc3N2CC)C(=O)S1,-6.9%,16.7%,nt,18.5%,-0.9%,11.2µM*
N#C/C(=C\c1ccc(N2CCOCC2)cc1)c1ccccc1,-19.3%,?,1.5%,-0.5%,-11.2%,-1.9%
COc1ccc(OCC(=O)Nn2c(-c3ccc(C)cc3)nc3ccccc3c2=O)cc1,12.1%,-37.1%,?,3.4%,6.31µM*,0.0%
Cc1ccc(NCC(=O)N/N=C/c2ccc(C(=O)O)cc2)cc1,-30.0%,-6.5%,-0.7%,1.0%,-13.4%,1.3%
COc1cccc(Cn2c(=O)c(CCc3ccccc3)nc3cnc(N4CCNCC4)nc32)c1,79.4µM*,-7.9%,nt,1.7%,-16.2%,nt
